Results from PubChem BioAssay (NCI).
This is part of a sample that, as a whole, favours compounds with a hit. Of some 79,000 tested, about 15% had one in any assay. Calls of active or inactive are those of the source. No stated cut-off is given here; in the data, active means growth inhibition above about 70%; inactive means the rest.

What was measured:
[1] = NCI Yeast Anticancer Drug Screen. Data for the rad52 strain (AID 147);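 further: 0% = growth of vehicle-treated control cultures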; conditions: S. cerevisiae rad52 mutant growth inhibition, hits give high values
Method in brief: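 Vehicle-treated cultures served as the reference for growth inhibition of compound-exposed yeast bearing a DNA repair mutation.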

[2] = NCI Yeast Anticancer Drug Screen. Data for the wt1 strain (AID 149);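 further: 0% = growth of vehicle-treated wt1 cultures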; conditions: S. cerevisiae wt1 strain (SPY 50644) growth inhibition, hits give high values
Method in brief: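 Compounds are added to wt1 yeast cultures. Growth is then measured. Inhibition is expressed relative to vehicle-treated controls.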

[3] = NCI Yeast Anticancer Drug Screen. Data for the rad50EPP+ strain (AID 151);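 further: 0% = growth of vehicle-treated control cultures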; conditions: S. cerevisiae rad50 mutant strain, hits give high values
Method in brief: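 In this screen, rad50EPP+ yeast were exposed to compounds. Growth inhibition was scored against vehicle-treated controls.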

[4] = NCI Yeast Anticancer Drug Screen. Data for the rad50 strain (AID 155);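 further: 0% = growth of vehicle-only cultures of the same strain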; conditions: S. cerevisiae rad50 strain growth inhibition, hits give high values
Method in brief: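 Inhibition values express reduced yeast growth in compound-treated cultures relative to vehicle-treated controls.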

[5] = NCI Yeast Anticancer Drug Screen. Data for the mec2-1 strain (AID 157); conditions: S. cerevisiae mec2-1 strain, hits give high values
Method in brief: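 Vehicle-treated cultures served as reference for growth inhibition of compound-exposed mec2-1 yeast.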

[6] = NCI Yeast Anticancer Drug Screen. Data for the rad14 strain (AID 159);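 further: 0% = growth of vehicle-treated control cultures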; conditions: S. cerevisiae rad14 strain growth inhibition, hits give high values
Method in brief: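 A mutant yeast strain defective in DNA damage repair is treated with compound; inhibition of its growth is scored against untreated, vehicle-exposed cultures.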

[7] = NCI Yeast Anticancer Drug Screen. Data for the sgs1 mgt1 strain (AID 161);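 further: 0% = growth of cultures given vehicle only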; conditions: S. cerevisiae sgs1 mgt1 strain, hits give high values
Method in brief: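 Inhibition of yeast growth, normalised to vehicle-treated controls, is reported for a strain bearing genetic alterations in DNA damage repair.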

[8] = NCI Yeast Anticancer Drug Screen. Data for the CLN2oe strain (AID 163);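 further: 0% = growth of vehicle-only control cultures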; conditions: S. cerevisiae CLN2oe strain, hits give high values
Method in brief: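 Inhibition relative to vehicle-treated yeast is reported. Cells: strain with genetic alteration in cell-cycle control, grown with compound.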

[9] = NCI Yeast Anticancer Drug Screen. Data for the cln2 rad14 strain (AID 165);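 further: 0% = growth equal to vehicle treated cultures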; conditions: S. cerevisiae cln2 rad14 strain, hits give high values
Method in brief: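 Each compound was tested on cln2 rad14 yeast. Inhibition of growth was calculated against vehicle-exposed controls.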

[10] = NCI Yeast Anticancer Drug Screen. Data for the bub3 strain (AID 167); conditions: S. cerevisiae bub3 mutant strain, hits give high values
Method in brief: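 Steps: expose the mutant yeast strain to compound; grow alongside vehicle-treated cultures; measure growth; express inhibition against the vehicle cultures.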

[11] = NCI Yeast Anticancer Drug Screen. Data for the wt2 strain (AID 169);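 further: 0% = growth of vehicle-treated yeast cultures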; conditions: S. cerevisiae wt2 strain growth inhibition, hits give high values
Method in brief: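 Inhibition of yeast growth was determined after compound treatment, normalised to controls receiving only vehicle.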

[12] = NCI Yeast Anticancer Drug Screen. Data for the mlh1 strain (AID 171);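 further: 0% = growth of vehicle-treated control cultures of the same strain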; conditions: S. cerevisiae mlh1 strain growth inhibition, hits give high values
Method in brief: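 Vehicle-normalised growth inhibition of a repair- or checkpoint-altered yeast strain following compound treatment.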

[13] = NCI Yeast Anticancer Drug Screen. Data for the sgs1 strain (AID 173);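 further: 0% = growth of vehicle-only control cultures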; conditions: S. cerevisiae sgs1 mutant, hits give high values
Method in brief: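 Screen format: yeast with repair or checkpoint alterations, compound exposure, growth read relative to vehicle.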

[14] = NCI Yeast Anticancer Drug Screen. Data for the mlh1 rad18 strain (AID 175); conditions: S. cerevisiae mlh1 rad18 strain growth inhibition, hits give high values
Method in brief: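 Vehicle-treated cultures served as the reference for growth inhibition in a yeast strain carrying DNA damage repair alterations exposed to each compound.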

[15] = NCI Yeast Anticancer Drug Screen. Data for the rad18 strain (AID 177); conditions: S. cerevisiae rad18 mutant growth inhibition, hits give high values
Method in brief: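 Test articles were incubated with altered yeast defective in DNA damage repair. Results are given as inhibition of growth versus vehicle.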

[16] = at 5.0 µM (retest, dose inferred, filed as 0.5)
[17] = at 50.0 µM (retest, dose inferred, filed as 5.0)

Measured: growth inhibition

CC1=C(O)C(=O)C=C2C1=CC=C1[C@@]2(C)CCC2(C)[C@@H]3C[C@@H](C)C(=O)C[C@]3(C)CC[C@]12C (stereo partly drawn)
active: [1]; at 11.0 µM 98% | [1]; at 33.0 µM 98% | [1]; at 100.0 µM 96% | [2]; at 11.0 µM 96% | [2]; at 33.0 µM 97% | [2]; at 100.0 µM 96% | [4]; at 11.0 µM 96% | [4]; at 33.0 µM 97% | [4]; [17] 97% | [4]; at 50.0 µM 88.3% | [4]; at 100.0 µM 97% | [5]; at 11.0 µM 97% | [5]; at 33.0 µM 98% | [5]; [17] 99% | [5]; at 50.0 µM 90.5% | [5]; at 100.0 µM 96% | [6]; at 11.0 µM 94% | [6]; at 33.0 µM 97% | [6]; at 100.0 µM 95% | [7]; [17] 96% | [7]; at 50.0 µM 87.3% | [8]; at 11.0 µM 98% | [8]; at 33.0 µM 98% | [8]; at 100.0 µM 95% | [9]; [17] 97% | [9]; at 50.0 µM 86.5% | [10]; at 11.0 µM 96% | [10]; at 33.0 µM 97% | [10]; [17] 97% | [10]; at 50.0 µM 87.9% | [10]; at 100.0 µM 96% | [11]; at 11.0 µM 93% | [11]; at 33.0 µM 97% | [11]; at 100.0 µM 96% | [12]; at 11.0 µM 95% | [12]; at 33.0 µM 98% | [12]; at 100.0 µM 96% | [13]; at 11.0 µM 96% | [13]; at 33.0 µM 97% | [13]; at 100.0 µM 96% | [14]; [17] 97% | [14]; at 50.0 µM 88.2% | [15]; at 11.0 µM 96% | [15]; at 33.0 µM 98% | [15]; at 100.0 µM 97%
inactive: [1]; at 1.2 µM 41% | [1]; at 3.7 µM 58% | [2]; at 1.2 µM 9% | [2]; at 3.7 µM 8% | [3]; at 1.2 µM 9% | [3]; at 3.7 µM 12% | [3]; at 11.0 µM 29% | [3]; at 33.0 µM 32% | [3]; at 100.0 µM 59% | [4]; at 1.2 µM 11% | [4]; at 3.7 µM 28% | [4]; [16] 4% | [5]; at 1.2 µM 5% | [5]; at 3.7 µM 24% | [5]; [16] 4% | [6]; at 1.2 µM -26% | [6]; at 3.7 µM -13% | [7]; [16] 16% | [8]; at 1.2 µM -13% | [8]; at 3.7 µM 10% | [9]; [16] 35% | [10]; at 1.2 µM -19% | [10]; at 3.7 µM -6% | [10]; [16] 38% | [11]; at 1.2 µM 0% | [11]; at 3.7 µM 0% | [12]; at 1.2 µM 14% | [12]; at 3.7 µM 31% | [13]; at 1.2 µM 17% | [13]; at 3.7 µM 42% | [14]; [16] 41% | [15]; at 1.2 µM 9% | [15]; at 3.7 µM 28%
